Our source for the AC50 and outcome values is PubChem BioAssay (EPA / NIEHS).

One may read the AC50 as the concentration at which the activity in the assay is half-maximal.

A short description of experiment [1]: ATG_CMV_CIS: Attagene CIS-FACTORIAL HepG2 Assay for human CMV (Internal Marker) (AID 2282928).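 Further: endpoint acts as a background internal control marker rather than a target.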 To be noted: HepG2 CMV promoter reporter, transcription factor profiling; actives raise or lower the signal. The method in brief:
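HepG2 cells transiently transfected with multiple cis-regulated reporter units; 24 h compound exposure. Reporter mRNA quantified by RT-PCR, 6-FAM primer-extension labeling, HpaI digestion and capillary electrophoresis; bidirectional fitting against DMSO baseline.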

A short description of experiment [2]: ATG_DR4_LXR_CIS: Attagene CIS-FACTORIAL HepG2 Assay for human Liver X Receptor (LXR), DR4 submotif (AID 2282929). To be noted: HepG2 Attagene DR4 cis-reporter, mRNA transcription; actives raise or lower the signal. The gist of the method: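 Transiently transfected HepG2 liver cells; cis-regulated reporters; 24 h dosing. RT-PCR plus CE read-out of reporter mRNA. DMSO baseline, bidirectional curve fitting.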

The nature of experiment [3]: ATG_AP_1_CIS: Attagene CIS-FACTORIAL HepG2 Assay for human Activator Protein 1 (AP-1) (AID 2282931). To be noted: HepG2 Attagene cis-factorial AP-1 reporter mRNA; actives raise or lower the signal. The gist of the method:
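We transfected HepG2 cells transiently with a set of cis-regulated reporter transcription units, dosed them for 24 h, and quantified reporter mRNA via RT-PCR and capillary electrophoresis, scoring gain or loss of signal relative to DMSO.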

Experiment [4] can be described thus: ATG_AP_2_CIS: Attagene CIS-FACTORIAL HepG2 Assay for human Activator Protein 2 (AP-2) (AID 2282932). To be noted: HepG2 AP-2 cis-reporter, Attagene transcription factor profiling; actives raise or lower the signal. The gist of the method:
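HepG2 cells were transiently transfected with multiple cis-promoter reporter transcription units and dosed for 24 h. Reporter mRNA was measured by RT-PCR with capillary electrophoresis fluorescence; bidirectional fits relative to DMSO baseline.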

A short description of experiment [5]: ATG_BRE_CIS: Attagene CIS-FACTORIAL HepG2 Assay for human Bone Morphogenetic Protein (BMP) Response Element (BRE) (AID 2282933). To be noted: HepG2 BMP response element reporter, Attagene transcription factor profiling; actives raise or lower the signal. The gist of the method:
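After a 24 h chemical treatment, transiently transfected HepG2 cells were lysed for RNA; reporter transcripts were quantified by fluorescent RT-PCR and capillary electrophoresis, normalised to DMSO.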

Experiment [6] concerns the target Retinoic acid receptor alpha (Homo sapiens) (UniProt P10276). Nature of the experiment: ATG_DR5_RAR_CIS: Attagene CIS-FACTORIAL HepG2 Assay for human Retinoic Acid Receptor Alpha (RARE), DR5 submotif (AID 2282934).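 On AC50: reporter responds to endogenous RAR alpha beta and gamma in HepG2 not RARA alone.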 To be noted: HepG2 Attagene cis-factorial RARE DR5 reporter, mRNA; actives raise or lower the signal. The method in brief:
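HepG2 cells transiently transfected with multiplexed reporter units under cis (DR5 RARE) promoters, so endogenous transcription factor activity is measured. After 24 h compound exposure, reporter mRNA is quantified by RT-PCR with fluorescent labelling and capillary electrophoresis; bidirectional fitting versus DMSO.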

Experiment [7] has as its target Transcription factor E2F1 (Homo sapiens) (UniProt Q01094). Nature of the experiment: ATG_E2F_CIS: Attagene CIS-FACTORIAL HepG2 Assay for human E2F Transcription Factor 1 (AID 2282935). Conditions: HepG2 Attagene cis-reporter, E2F reporter RNA transcripts; actives raise or lower the signal. The method in brief: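 HepG2 cells transiently transfected with multiplexed cis-element reporter units, dosed for 24 h. Reporter mRNA measured by RT-PCR, 6-FAM primer-extension labeling, HpaI digestion and capillary electrophoresis; bidirectional fit versus DMSO baseline.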

The nature of experiment [8]: ATG_E_Box_CIS: Attagene CIS-FACTORIAL HepG2 Assay for human Enhancer Box (E-box) (AID 2282936). Conditions: HepG2 E-box cis-reporter transcription, actives raise or lower the signal. The method in brief:
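HepG2 cells transiently transfected with multiplexed cis-element reporter units sensing endogenous transcription factor activity; 24 h compound exposure. Reporter mRNA measured by RT-PCR, 6-FAM primer extension, HpaI digestion and capillary electrophoresis; bidirectional fit versus DMSO.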

Experiment [9] can be described thus: ATG_M_61_CIS: Attagene CIS-FACTORIAL HepG2 Assay for M61 Transcription Factor (Internal Marker) (AID 2282937). Conditions: HepG2 Attagene CIS-FACTORIAL M61 internal marker reporter; actives raise or lower the signal. The gist of the method:
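Multiplexed reporter mRNA assay, HepG2 human hepatoma cells, 24 h treatment. Signal: FAM-labelled, HpaI-digested RT-PCR fragments by CE. Fit: bidirectional, baseline DMSO.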

Experiment [10] deals with Aryl hydrocarbon receptor (Homo sapiens) (UniProt P35869). The experiment is described as follows: ATG_Ahr_CIS: Attagene CIS-FACTORIAL HepG2 Assay for human Aryl Hydrocarbon Receptor (Ahr) (AID 2282930). Conditions: HepG2 AhR cis-factorial reporter transcription; actives raise or lower the signal. The gist of the method: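 HepG2 cells transiently transfected with cis-element-driven multiplexed reporter transcription units; endogenous transcription factor activity measured as reporter mRNA 24 h after dosing. RT-PCR, 6-FAM labelling, HpaI digestion, capillary electrophoresis; bidirectional fitting versus DMSO baseline.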
Sequence of Aryl hydrocarbon receptor (Homo sapiens) (P35869 whole entry, looked up): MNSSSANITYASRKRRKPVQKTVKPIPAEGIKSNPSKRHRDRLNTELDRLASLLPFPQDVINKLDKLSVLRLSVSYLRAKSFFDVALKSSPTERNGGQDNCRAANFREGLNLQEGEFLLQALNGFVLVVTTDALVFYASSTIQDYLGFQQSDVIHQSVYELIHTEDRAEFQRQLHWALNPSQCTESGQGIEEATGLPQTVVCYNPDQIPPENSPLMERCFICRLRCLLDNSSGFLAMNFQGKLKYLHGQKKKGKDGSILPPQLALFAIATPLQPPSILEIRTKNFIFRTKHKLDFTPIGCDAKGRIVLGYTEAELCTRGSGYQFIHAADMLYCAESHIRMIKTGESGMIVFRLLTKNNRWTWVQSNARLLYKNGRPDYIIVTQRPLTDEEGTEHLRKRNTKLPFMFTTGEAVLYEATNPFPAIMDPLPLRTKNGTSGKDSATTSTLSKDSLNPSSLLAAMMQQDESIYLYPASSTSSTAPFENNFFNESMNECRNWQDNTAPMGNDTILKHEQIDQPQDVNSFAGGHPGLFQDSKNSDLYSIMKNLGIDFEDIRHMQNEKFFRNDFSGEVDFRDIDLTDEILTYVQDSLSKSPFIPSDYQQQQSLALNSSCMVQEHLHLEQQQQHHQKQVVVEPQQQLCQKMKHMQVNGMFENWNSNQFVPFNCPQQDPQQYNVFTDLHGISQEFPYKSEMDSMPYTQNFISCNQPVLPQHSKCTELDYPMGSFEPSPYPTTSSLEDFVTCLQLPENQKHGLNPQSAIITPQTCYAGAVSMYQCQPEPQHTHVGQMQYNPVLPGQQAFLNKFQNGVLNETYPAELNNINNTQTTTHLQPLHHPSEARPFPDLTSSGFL

Values joined by “and” are separate entries in the source; they are usually repeats but may differ in a detail not shown here. Identical values can stand only once. Active and inactive are the calls of the source. How the source made its calls: active means hit-call score of the fitted dose curve at least 0.9, where 1 is the maximum; inactive means score below 0.9.

Sequence of Transcription factor E2F1 (Homo sapiens) (Q01094 whole entry, looked up): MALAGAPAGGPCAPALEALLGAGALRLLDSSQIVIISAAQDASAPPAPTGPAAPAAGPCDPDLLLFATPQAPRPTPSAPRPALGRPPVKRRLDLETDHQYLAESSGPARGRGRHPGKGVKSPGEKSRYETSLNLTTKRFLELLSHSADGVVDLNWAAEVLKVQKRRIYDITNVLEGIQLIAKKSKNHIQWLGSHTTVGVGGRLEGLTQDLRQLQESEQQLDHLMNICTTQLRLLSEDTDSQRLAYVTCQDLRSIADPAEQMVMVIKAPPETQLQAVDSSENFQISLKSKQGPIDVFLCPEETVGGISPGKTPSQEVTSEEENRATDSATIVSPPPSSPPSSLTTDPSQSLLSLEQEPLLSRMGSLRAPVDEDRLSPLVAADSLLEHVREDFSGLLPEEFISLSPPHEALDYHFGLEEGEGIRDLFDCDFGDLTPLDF
Sequence of Retinoic acid receptor alpha (Homo sapiens) (P10276 whole entry, looked up): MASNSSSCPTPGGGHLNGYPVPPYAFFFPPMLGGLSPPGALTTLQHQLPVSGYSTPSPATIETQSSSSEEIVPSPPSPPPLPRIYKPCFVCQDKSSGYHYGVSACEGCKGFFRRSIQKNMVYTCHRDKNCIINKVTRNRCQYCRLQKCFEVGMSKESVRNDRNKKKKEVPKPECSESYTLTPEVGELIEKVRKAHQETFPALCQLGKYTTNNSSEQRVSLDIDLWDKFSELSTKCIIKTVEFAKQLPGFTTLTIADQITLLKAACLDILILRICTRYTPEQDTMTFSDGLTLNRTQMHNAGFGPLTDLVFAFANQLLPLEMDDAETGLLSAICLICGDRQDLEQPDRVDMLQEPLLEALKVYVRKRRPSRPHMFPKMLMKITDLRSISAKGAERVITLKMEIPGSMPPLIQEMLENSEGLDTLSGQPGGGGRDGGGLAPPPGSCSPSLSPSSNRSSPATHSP

As for `CCOC(=O)/C=C(C)/C=C/C[C@@H](C)CCCC(C)C`, the AC50 is 132 µM (active) in experiment [1]; 53.5 µM (active) in experiment [2]; 100 µM (active) in experiment [3]; 46.9 µM (active) in [4]; 33.4 µM (active) in [6]; 180 µM (active) in [7]. Also, in experiment [8], the AC50 is 106 µM (active). Besides, the compound was called inactive in experiment [5] and in [9].

For the compound `ClCC(Cl)CCl`, the outcome in experiment [1], in experiment [2], in experiment [3], in experiment [4], in experiment [5] and in [6] was inactive. Besides, the compound was called inactive in [7] and in [8].

As for `c1cc[c]([Hg][c]2ccccc2)cc1`, the call in experiment [1], in experiment [2], in experiment [10], in experiment [4], in experiment [5] and in [6] was inactive. Also, the outcome in experiment [7], in experiment [8] and in experiment [9] was inactive.

Turning to `Nc1ccc(-c2ccc(N)c(Cl)c2)cc1Cl`, the AC50 is 2.15 µM (active) in experiment [1] and 6.23 µM (active) in [10]. For the same compound, the call in experiment [2], in experiment [4], in experiment [5], in experiment [7], in experiment [8] and in experiment [9] was inactive.

Turning to `O=C(O)C(Cl)(Cl)Cl`, the result in experiment [1], in [2], in experiment [3], in experiment [4], in experiment [5] and in [6] was inactive. The result in [7] and in experiment [9] was inactive.

For the compound `COc1ccccc1OC`, the call in experiment [1], in experiment [2], in [3], in experiment [4], in [5] and in experiment [6] was inactive. Further, the call in experiment [7], in experiment [8] and in experiment [9] was inactive.

As to `COc1cc(-c2ccc(N)c(OC)c2)ccc1N`, the AC50 in experiment [1] is 10.5 µM (active) and 27.8 µM (active); in experiment [6], 2.98 µM (active) and 19.8 µM (active). Besides, the call in experiment [2], in experiment [3], in experiment [4], in experiment [5], in experiment [7] and in experiment [9] was inactive.

Consider `CNC(=O)O/N=C/C(C)(C)S(C)=O` (centres undefined), for which the outcome in experiment [1], in experiment [4], in experiment [5], in [6], in experiment [7] and in experiment [8] was inactive. Further, the result in experiment [9] was inactive. Also, the AC50 in experiment [2] is 99.5 µM (active); in experiment [3], 73 µM (active).

Turning to `N#CCc1ccc(Cl)cc1`, the call in experiment [1], in experiment [2], in [10], in experiment [4], in experiment [6] and in [7] was inactive. Further, the outcome in experiment [8] and in [9] was inactive.

On to `C[C@H]1O[C@@H](O[C@H]2[C@@H](O)C[C@H](O[C@H]3[C@@H](O)C[C@H](O[C@H]4CC[C@@]5(C)[C@H](CC[C@@H]6[C@@H]5CC[C@]5(C)[C@@H](C7=CC(=O)OC7)CC[C@]65O)C4)O[C@@H]3C)O[C@@H]2C)C[C@H](O)[C@@H]1O`, for which the outcome in experiment [1], in [5], in [7] and in experiment [8] was inactive. Also, the AC50 in [2] is 0.0564 µM (active); in experiment [3] it was 13.6 µM (active); in [4], 0.141 µM (active).

For the compound `O=[N+]([O-])c1ccc(O)c([N+](=O)[O-])c1`, the compound was called inactive in experiment [1], in [2], in [10], in [4], in experiment [5] and in experiment [6]. For the same compound, the call in experiment [7] and in [9] was inactive.

As for `CC(=O)OC(c1ccccc1)C(Cl)(Cl)Cl` (centres undefined), the result in experiment [1], in experiment [2], in experiment [3], in [4], in experiment [5] and in [7] was inactive. The outcome in [8] was inactive.

Turning to `CCC[CH2][Sn]([CH2]CCC)([CH2]CCC)[O]C(=O)c1ccccc1`, the compound was called inactive in experiment [1], in experiment [2], in [10], in experiment [4], in [7] and in [9].

For `O=C(Cl)c1ccc(Cl)cc1`, the compound was called inactive in experiment [1], in [2], in experiment [10], in [4], in [6] and in [7].

For the compound `COc1cc(OC)nc(NC(=O)NS(=O)(=O)c2ncccc2C(=O)N(C)C)n1`, the call in experiment [1], in experiment [2], in [10], in experiment [4], in experiment [5] and in experiment [7] was inactive.

In the case of `Cc1ccccc1C(=O)Nc1cccc(OC(C)C)c1`, the AC50 is 61.9 µM (active) in experiment [1] and 158 µM (active) in experiment [2]. Moreover, the result in experiment [10], in experiment [4], in experiment [7] and in experiment [8] was inactive.

For `Cc1ccc(N)cc1Cl`, the compound was called inactive in experiment [1], in [2], in experiment [3], in experiment [4], in experiment [5] and in experiment [6]. Further, the compound was classed as inactive in experiment [7], in experiment [8] and in experiment [9].

Regarding `CC(=O)C(Cl)C(=O)N(C)C` (centres undefined), the outcome in experiment [1], in experiment [2], in experiment [10], in experiment [4], in experiment [5] and in [7] was inactive. The result in experiment [8] and in [9] was inactive.
